Here are results for 55 compounds from ChEMBL document CHEMBL4513216, “Probing the Open Global Health Chemical Diversity Library for Multistage-Active Starting Points for Next-Generation Antimalarials” (ACS Infect Dis, 2020).

Hit rate of the full screen: of about 69,000 compounds, about 8,600 (12%) showed an effect of 50% or more. The entries come from a sample that favours strong results as a whole.

The test has as its system Plasmodium berghei. The experiment in a line: Screen against P. berghei liver stage (PbLuc), transformed with Luciferase, at 10uM. In kind it is functional, HepG2. To be noted: tested at 10 uM.
Turning to `COCC(=O)Nc1ccc(Oc2ccsc2C(=O)O)cc1`, the INHIBITION worked out at 49.1%.

Turning to `COC1(CNC(=O)NCCc2ccccc2)CCSC1` (stereo not given), the INHIBITION is 8.31%.

For `O=C(c1cccc(C(F)(F)F)c1)N1CC(=O)N(C2CCC2)CC(O)C1` (stereo not given), the INHIBITION stood at 21.5%.

In the case of `O=C1Nc2ccccc2CNC12CCN(CC1CCCC1)CC2`, the INHIBITION came to 30%.

Regarding `CCOCCOC(C)C(=O)Nc1ccc2ccn(CC(=O)NC)c2c1` (stereo not given), the INHIBITION is given as 13.9%.

In the case of `Cc1ccc(C(=O)NCc2ccc(N3CCCC(C(N)=O)C3)cc2)o1` (stereo not given), the INHIBITION is listed as 29.7%.

On to `O=C(CCc1nc2ccccc2[nH]1)NC1CCOC2(CCOCC2)C1` (stereo not given), for which the INHIBITION was determined as 47.6%.

Turning to `Cc1cccc(OCC(O)CN2CCC(Cn3cccn3)CC2)c1` (stereo not given), the INHIBITION is recorded as 47.1%.

`CN1[C@H](CN2CCCC2)C[C@@H]2CN(C(=O)Cc3ccsc3)CC[C@@H]21`: the INHIBITION was -8.51%.

Turning to `O=C(NCc1cccnc1)[C@@H]1CC[C@@H]2[C@@H](CCN2c2ncccn2)O1`, the INHIBITION worked out at 96.3%.

As for `CCc1nnc(CN(C)C(=O)CN2CC(c3ccccc3)CC2=O)o1` (stereo not given), the INHIBITION amounted to 62.4%.

For `CCc1nnc(CN(C)C2CCCN(Cc3noc(C4CC4)n3)C2)o1` (stereo not given), the INHIBITION amounted to 27.8%.

For `CNc1ncc(C(=O)N2CCC3(CC2)Nc2ccccc2NC3=O)cn1`, the INHIBITION is on record as 27.6%.

`O=C(NCCc1noc(-c2ccccn2)n1)NCC1CCCC1`: the INHIBITION was -18.3%.

Take `Cc1ncc(CN2CCC(O)(c3ccccc3F)CC2)cn1`: the INHIBITION is -4.675%.

As to `CCOCCCC(=O)Nc1cccnc1-n1ccnc1C`, the INHIBITION is listed as 7.92%.

In the case of `CN1CCC/C1=N\S(=O)(=O)c1ccc(NC(=O)Cc2cccs2)cc1`, the INHIBITION is listed as -6.14%.

Consider `CCC(O)Cn1nc(-c2ccc(C(=O)O)cc2)cc1-c1ccc(F)cc1` (stereo not given), for which the INHIBITION was determined as 38.05%.

`Cn1ccnc1CN1CCC(c2nnc(Cn3cccn3)n2C)CC1`: the INHIBITION was 16.3%.

On to `Cc1c(F)cccc1S(=O)(=O)NCCN`, for which the INHIBITION is recorded as 4.3%.

With `CCN(Cc1noc(C(C)(C)C)n1)Cc1ccc(C#N)cc1F`, the INHIBITION is recorded as 28%.

In the case of `Cc1cc(N(C)C)nc(C2COCCN2Cc2nccn2C)n1` (stereo not given), the INHIBITION worked out at 20.6%.

As for `O=C1CC(NS(=O)(=O)c2cccc(F)c2)CN1` (stereo not given), the INHIBITION turned out to be 10.7%.

`CCc1cccc(N2CCC(NC(=O)c3ccc(=O)[nH]n3)CC2)c1`: the INHIBITION came to 21.9%.

On to `c1cncc(OCc2nnn3c2CN(Cc2ccsc2)CCC3)c1`, for which the INHIBITION was 16.6%.

For `Cc1cnc(CN(C)C2CCN(Cc3nccn3C)C2)o1` (stereo not given), the INHIBITION is on record as 13.3%.

Regarding `CCn1ccnc1CN1CCCC1C(=O)Nc1nccs1` (stereo not given), the INHIBITION was found to be 72.2%.

In the case of `Cc1ocnc1C(=O)N1CC[C@@H](O)[C@@H](O)[C@H](N2CCC(F)(F)CC2)C1`, the INHIBITION is reported as 59%.

Turning to `Fc1ccccc1OC1CCN(CCn2cc3ccccc3n2)CC1`, the INHIBITION amounted to 89.3%.

Take `O=C(c1ccno1)N1CCc2ncnc(-c3ccncc3)c2CC1`: the INHIBITION is recorded as 35.5%.

Consider `CCOC(=O)c1cc(C(C)(O)CCC=C(C)C)on1` (stereo not given), for which the INHIBITION came out at 37.8%.

As for `Oc1ccc(-c2c(-c3ccccc3)ncn2C[C@H]2CCCN2)cc1`, the INHIBITION is given as -9.17%.

Take `CNc1cc2c(nn1)CCN(C(=O)c1ccoc1)C2`: the INHIBITION is on record as 51.3%.

With `CCn1c(C)nnc1CN(C)C1CCN(CC2CCC2)C1` (stereo not given), the INHIBITION is listed as -4.16%.

Take `CN1CCN(CC2CN(CC3CC3)Cc3nccn3C2)CC1` (stereo not given): the INHIBITION is 19.4%.

As to `Cc1nc(C2CCCN(C(=O)c3ccoc3)C2)no1` (stereo not given), the INHIBITION is 11.6%.

For `Cc1csc(N2CCN(CC(=O)N3CCCC3)CC2C)n1` (stereo not given), the INHIBITION is 32.25%.

For the compound `CC1CCN(C(CNC(=O)Cn2cccn2)c2cccs2)CC1` (stereo not given), the INHIBITION amounted to 32.3%.

For `Cc1cc(C)n(CCNCc2cc(-c3ccccc3)c[nH]c2=O)n1`, the INHIBITION stood at 7.43%.

`CC(C)Cc1nc(CN2CCN(CC(O)c3ccccc3)CC2)no1` (stereo not given): the INHIBITION is recorded as 23.5%.

On to `O=S(=O)(CCCNCCn1cccn1)c1ccccc1`, for which the INHIBITION is -42.8%.

Consider `N#CC1(C(=O)NCc2ccc(F)cc2)CCCC1`, for which the INHIBITION was found to be -22.1%.

With `CCc1ncc2c(n1)CN(Cc1nc(-c3ccccn3)no1)CC2`, the INHIBITION is listed as 47.1%.

Regarding `CN(CCN1CCCC1)c1nccc(N2CCN[C@H]3CS(=O)(=O)C[C@H]32)n1`, the INHIBITION is 45.3%.

In the case of `CCn1c(C)nnc1SCCNc1cc(N2CCOCC2)ncn1`, the INHIBITION is 14%.

Take `Cc1c(NC(=O)NC(C)CCO)cccc1OC1CCCC1` (stereo not given): the INHIBITION was -16.9%.

For `CS(=O)(=O)Nc1ccn(Cc2ccc(Cl)cc2)n1`, the INHIBITION was found to be 58.2%.

For `NCc1cn(CC2CCCN(C(=O)CC3=CCCCC3)C2)nn1` (stereo not given), the INHIBITION is given as 58.5%.

Consider `Cc1cc(C)cc(N(CCC#N)C(=O)CN2CCCC2c2cccs2)c1` (stereo not given), for which the INHIBITION came out at 6.54%.

Regarding `CCC(=O)c1ccccc1NN1c2ccccc2C(=O)C1(C)OC` (stereo not given), the INHIBITION turned out to be 17.6%.

As for `O=C1CN(C(=O)c2cc3c(F)cc(Br)cc3[nH]2)CCN1`, the INHIBITION was found to be -44.2%.

As for `CCc1ccsc1C(=O)N1CCN(CC(C)(C)O)CC1`, the INHIBITION is -13.5%.

On to `CCC(CO)N(Cc1ccncc1)Cc1c[nH]nc1-c1ccc(F)cc1` (stereo not given), for which the INHIBITION worked out at 57.6%.

For `CN1CCN(Cc2ccccc2CNC(=O)c2cc(Br)ccc2F)CC1`, the INHIBITION amounted to 59.3%.

Take `Cc1cnc(C(=O)N2CC(=O)N(c3ccccc3Cl)CC2C)cn1` (stereo not given): the INHIBITION came out at 17%.
